# Experiments:
# Experiment in all cases: PBM binding z-score (relative to random genomic background probes); higher = stronger binding; sequences stand for … in GC…GCGATTGACAGCGTAGAATGAAGG
# [1] = test system: FXR:RXRa (NR concentration 270 nM, RXRa partner concentration 90 nM)
# Procedure, shortened: (§1)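 Custom Agilent 4×180K protein-binding microarrays carried double-stranded probes, each with a 34-nt variable region. These regions held direct-repeat seeds, single-nucleotide variants, half-site ablations and random human genomic background sequences. Ligand-free nuclear receptor dimers were incubated on the arrays for 1 h, antibodies against each partner (one per run) detected binding, and scanned fluorescence was regression-normalized. Binding z-scores take the random background probes as reference.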
# [2] = test system: LXRa:RXRa (NR concentration 270 nM, RXRa partner concentration 90 nM)
# Procedure, shortened: as §1
# [3] = test system: LXRa homodimer (NR concentration 270 nM)
# Procedure, shortened: as §1
# [4] = test system: LXRb:RXRa (NR concentration 270 nM, RXRa partner concentration 90 nM)
# Procedure, shortened: as §1
# [5] = test system: LXRb homodimer (NR concentration 270 nM)
# Procedure, shortened: as §1
# [6] = test system: PPARa:RXRa (NR concentration 270 nM, RXRa partner concentration 90 nM)
# Procedure, shortened: as §1
# [7] = test system: PPARg:RXRa (NR concentration 180 nM, RXRa partner concentration 90 nM)
# Procedure, shortened: as §1
# [8] = test system: PPARg:RXRa 270nM:90nM, anti-RXR (NR concentration 270 nM, RXRa partner concentration 90 nM)
# Procedure, shortened: as §1
# [9] = test system: PPARg:RXRa 30nM:10nM, anti-RXR (NR concentration 30 nM, RXRa partner concentration 10 nM)
# Procedure, shortened: as §1
# [10] = test system: PPARg:RXRa 90nM:30nM, anti-RXR (NR concentration 90 nM, RXRa partner concentration 30 nM)
# Procedure, shortened: as §1
# [11] = test system: PPARg:RXRa DBDmut IVT, anti-RXR (DBD mutation: RXRa K156A/R161A, NR concentration 270 nM, RXRa partner concentration 90 nM)
# Procedure, shortened: as §1
# [12] = test system: PPARg:RXRa IVT, anti-PPARg (NR concentration 270 nM, RXRa partner concentration 90 nM)
# Procedure, shortened: as §1
# [13] = test system: PPARg DBDmut:RXRa IVT, anti-PPARg (DBD mutation: PPARg1 K132A/R137A, NR concentration 270 nM, RXRa partner concentration 90 nM)
# Procedure, shortened: as §1
# [14] = test system: PPARg DBDmut IVT, anti-PPARg (DBD mutation: PPARg1 K132A/R137A, NR concentration 270 nM)
# Procedure, shortened: as §1
# [15] = test system: PPARg homodimer (NR concentration 180 nM)
# Procedure, shortened: as §1
# [16] = test system: PXR:RXRa (NR concentration 270 nM, RXRa partner concentration 90 nM)
# Procedure, shortened: as §1
# [17] = test system: PXR homodimer (NR concentration 270 nM)
# Procedure, shortened: as §1
# [18] = test system: RARa:RXR (NR concentration 270 nM, RXRa partner concentration 90 nM)
# Procedure, shortened: as §1
# [19] = test system: RARa homodimer (NR concentration 270 nM)
# Procedure, shortened: as §1
# [20] = test system: RARb:RXRa (NR concentration 270 nM, RXRa partner concentration 90 nM)
# Procedure, shortened: as §1
Sequence,PBM binding z-score [1],PBM binding z-score [2],PBM binding z-score [3],PBM binding z-score [4],PBM binding z-score [5],PBM binding z-score [6],PBM binding z-score [7],PBM binding z-score [8],PBM binding z-score [9],PBM binding z-score [10],PBM binding z-score [11],PBM binding z-score [12],PBM binding z-score [13],PBM binding z-score [14],PBM binding z-score [15],PBM binding z-score [16],PBM binding z-score [17],PBM binding z-score [18],PBM binding z-score [19],PBM binding z-score [20]
AAAATGAGGTTATACGTAGATCAGGGAAGAAAGT,2.34,2.36,0.225,1.87,0.19,3.52,2.69,2.4,1.33,1.9,4.62,3.11,2.19,1.29,0.818,1.37,0.994,1.99,0.921,1.56
TAGCCTAGGTCATTGGGCCAGTAGAGTACGCATC,3.86,3.33,0.509,2.17,-0.0447,3.92,3.68,3.97,0.744,2.76,2.83,3.89,-0.36,-0.247,0.811,1.57,-0.0607,2.13,-0.3,3.54
ATATGTACGTTAGCTGGGGTCATTCAGACTAGGC,3.94,3.99,2.29,4.39,1.42,4.07,1.74,2.27,0.566,1.33,0.759,1.55,1.41,1.62,2.55,5.7,3.18,5.82,1.41,2.57
TCATATAGGTAAATGCTAGGTGAGAGTCCGATCT,-0.733,0.512,-0.251,0.0109,-0.13,1.05,0.622,1.86,3.39,2.64,3.83,2.57,0.808,0.825,0.0695,0.187,0.158,0.343,0.662,0.218
AATACAGGTTCACTAGGCCAGAGTAGGTACGAAT,1.7,2.58,0.711,1.5,0.333,3.19,3.24,2.98,0.739,1.97,1.36,2.73,1.46,0.869,0.811,1.47,0.559,1.64,0.374,1.78
ACTAGCAAGCCAAGTTTGGGTCACTCAAACAAAG,-0.12,-0.258,-0.55,0.443,-0.728,0.909,-0.253,0.132,-0.505,-0.56,-0.834,0.332,-1.3,-0.652,-0.225,0.253,-0.636,0.968,-0.901,0.801
TTACCAAGGTGAGCTTAGGTCGTTGATCCAACTC,0.558,0.409,-0.684,0.122,-1.23,1.05,-0.0698,0.725,-0.0893,0.244,1.61,1.67,-0.375,-0.536,-0.601,1.62,-0.264,0.665,-0.83,1.36
CGAACGAGGGCACGAGTTGATAGCAAATGCCGAT,0.992,0.567,-0.547,0.453,-0.624,2.28,2.4,1.99,0.448,1.44,3.89,3.93,0.0277,-0.0688,-0.0293,0.738,0.271,1.12,-0.123,2.6
CCTACTGGGCCATTCAGAGGTCCTTGATCATATG,-0.359,-0.572,-0.215,-0.597,-0.529,0.27,0.118,0.194,-0.728,-0.16,4.1,3.15,-0.401,0.127,-0.0171,-0.621,-0.408,-0.409,-0.479,0.0641
ATATGTAGGTTAAGGGTCATTAAGGTTGGTTCGC,5.05,4.87,2.72,4.3,0.865,6.59,11.6,9.59,10.3,10.7,7.35,7.81,2.09,1.17,3.24,4.92,3.59,5.16,2.38,3.74
ACTTACGGGTCAACGAGGTTGTAGCACGCGTATA,6.76,4.66,0.172,4,0.502,5.6,5.04,4.93,1.89,3.69,3.1,3.83,2.28,1.73,3.47,4.95,1.29,5.07,0.713,4.04
CAAACTAGGTAACCGGAAGGTCAAAGTCCGCATG,4.07,3.94,3.88,3.43,0.672,4.48,4.83,4.98,2.22,4.2,6.68,6.36,1.05,1.34,3.53,3.95,1.57,4.88,1.78,3.35
TCTGGTAGATCAGCAGGTTAAGAAAGCTGGCCAA,-0.0813,-0.0843,-0.0573,0.308,-1.12,0.507,-0.637,1.06,1.81,1.12,0.973,-0.29,-0.344,-0.477,-0.534,-0.014,-0.669,0.363,-0.495,0.127
CCTAGCAGGCCAATCTCGGTCACTCAAGGCTTGA,0.604,2.68,0.339,-0.0855,-0.585,0.406,-0.312,-0.384,-1.26,-0.439,1.96,1.29,-0.633,-1.57,0.0271,-0.17,-0.412,0.0359,-0.713,1.34
GCGACTGCGGCATCAGCAGGTTACCATAACTTAA,-0.558,-0.742,0.0285,-0.388,-1.12,-0.34,-0.014,-0.695,-0.628,-0.649,-0.255,-0.657,-1.23,-0.596,-0.378,-0.379,-0.376,-0.0824,-0.219,-0.277
AGAATGAGGTTAAGATCAGGGTAACAGAATACAT,2.5,2.47,0.0614,2.01,-0.068,3.68,2.64,2.66,0.832,1.9,3.19,3.28,1.74,0.532,1.13,1.73,0.602,2.85,0.262,2.08
TTACCAAGGTGAAAGGTCGCTGATGCACGCCTTG,2.82,2.6,-0.188,2.24,-0.623,5.25,8.28,8.53,7.04,9.59,2.44,5.19,0.53,0.614,1.28,3.66,-0.522,5.46,0.386,3.12
CCTACTGGGCCATCTGGTCATTGATATCAACGTT,-0.161,-0.364,-0.126,-0.0941,-0.192,0.878,1.09,2.19,0.303,1.69,3.95,4.15,0.821,0.613,0.5,-0.397,-0.43,-0.692,0.0969,0.606
ATCTCTAGGTAAGACTGAGTTCAGTGAAGAACGC,0.449,0.657,0.601,0.352,0.691,0.568,-0.0566,0.369,0.167,0.0734,1.52,1.3,0.582,0.923,0.874,2.66,3.46,0.632,0.634,0.692
TAGCCTAGGACAGATCGGGCCAGTATACGCTATA,-1.33,-1.15,-0.706,-1.34,-0.794,-1.96,0.367,-0.842,-0.355,-0.623,-0.993,-0.151,-0.673,0.0562,-1.15,-0.732,-0.768,-0.695,-1.42,-0.928
AATACTGGGTCACTAGGCCAGAGTAGGTACGAAT,1.9,1.69,0.246,1.5,0.438,4.37,8.02,5.97,3.2,4.75,6.63,7.76,5.62,2.22,1.9,0.792,0.0229,1.53,0.983,3.19
TCGAATAGGTTACCAATGGGGCATTCAGCTTTCT,0.65,2.61,-0.377,2,-0.392,1.87,0.255,1.75,2.94,2.43,2.41,1.12,0.24,-0.411,0.402,0.725,0.0437,0.908,0.281,1.57
CCTACGGGGCCATCAGGTCATTGATATCAACGTT,2.38,1.72,0.922,1.91,-0.245,2.46,1.25,1.88,0.224,0.958,1.08,2.4,-0.644,-0.657,1.9,2.18,0.639,2.97,0.686,2.86
TCATATAGGTAAATGCTATGTGAAAGTCCGATCT,0.801,0.648,0.000605,0.522,-0.0167,1.13,1,2.16,3.62,3.03,3.59,2.05,1.25,1.39,0.542,0.621,-0.0684,0.813,1.29,0.304
TAGCCTAGGTCAGATCGGGCCATTATACGCTATA,2.53,1.3,-0.125,1.07,-0.132,1.55,0.711,0.523,-0.272,0.0184,0.579,1.34,-0.598,-0.774,0.357,2.69,-0.448,1.33,-0.736,2.84
GCTGCTAGGTCAACTGATGGTCGGCTAAAGCTCG,3.88,3.08,0.00529,1.89,-0.133,3.7,2.39,3.16,0.547,1.99,4.58,4.01,0.404,-0.469,0.839,1.4,-0.734,2.31,-0.561,4.45
GCTATTAGTTGAGAGGGCAACCGAATGATTCTCG,0.249,0.428,0.355,0.434,-0.23,1.38,1.03,2.25,0.553,1.53,0.549,0.28,0.117,-0.0279,0.87,0.651,-0.0553,0.826,0.278,1.4
ATCGAAAGGTCGTTAGGTGAGTATACAGAAAGGC,3.98,3.54,0.592,3.08,1.11,4.25,2.59,3.29,1.33,2.27,0.388,2.1,1.14,1.04,1.51,2.9,0.99,3.2,0.848,3.53
